# The other results are listed elsewhere or left out. How many sequences the whole screen found active is unknown.
# Molecular target: furin, P09958
# Assay: furin cleavage Z-score vs untreated control; higher = more cleavage, active = 3.5 or more, inactive = 1 or less, 8 variable residues between constant flanks
# Method in brief: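 Magnetic beads held 8-mer peptides by the N-terminus, each fused to a cDNA oligonucleotide, and purified furin was added for 7.5, 15 or 30 min. Released DNA was sequenced after PCR adapter tagging. The cleavage Z-score is the log count relative to furin-free reactions, lowess-adjusted and divided by median absolute deviation.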
# 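Note: purified furin at 1:10 enzyme:substrate in 50 mM HEPES pH 7.5.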
# Chain of furin, P09958 (P09958 whole entry): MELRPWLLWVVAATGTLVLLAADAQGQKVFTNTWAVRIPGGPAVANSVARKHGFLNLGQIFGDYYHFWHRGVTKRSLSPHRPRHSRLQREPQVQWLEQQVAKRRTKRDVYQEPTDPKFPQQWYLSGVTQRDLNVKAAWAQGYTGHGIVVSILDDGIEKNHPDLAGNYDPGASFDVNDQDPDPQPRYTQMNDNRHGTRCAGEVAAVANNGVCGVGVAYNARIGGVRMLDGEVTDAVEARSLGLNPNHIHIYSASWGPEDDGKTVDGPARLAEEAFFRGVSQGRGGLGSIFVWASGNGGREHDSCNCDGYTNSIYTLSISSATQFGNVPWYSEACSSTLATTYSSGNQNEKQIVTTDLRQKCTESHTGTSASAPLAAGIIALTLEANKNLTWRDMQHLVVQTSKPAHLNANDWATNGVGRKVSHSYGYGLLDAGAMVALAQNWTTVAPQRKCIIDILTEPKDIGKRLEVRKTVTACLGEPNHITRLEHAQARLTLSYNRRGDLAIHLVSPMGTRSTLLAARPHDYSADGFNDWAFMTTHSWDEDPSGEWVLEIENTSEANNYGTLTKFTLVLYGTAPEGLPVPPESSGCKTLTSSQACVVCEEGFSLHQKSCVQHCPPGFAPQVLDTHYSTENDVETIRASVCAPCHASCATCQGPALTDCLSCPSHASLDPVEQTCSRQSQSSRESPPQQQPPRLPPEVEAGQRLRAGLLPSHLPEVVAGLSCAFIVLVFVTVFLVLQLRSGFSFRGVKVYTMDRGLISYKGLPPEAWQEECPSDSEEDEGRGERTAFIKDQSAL
Sequence,furin cleavage Z-score (7.5 min),furin cleavage Z-score (15 min),furin cleavage Z-score (30 min)
CATTPCSGSLAGNASASA [HC1925],-0.297 (inactive),-1.38 (inactive),-1.27 (inactive)
CAMEEPSQHLAGNASASA [HC20],-0.193 (inactive),1.35,1.68
CAELQRQKRSAGNASASA [FS-762],10.3 (active),11.5 (active),9.23 (active)
CAIHHRQKRSAGNASASA [FS-540],12 (active),10.4 (active),9.65 (active)
CASLLKVPYFAGNASASA [HC613],-0.873 (inactive),0.367 (inactive),-0.906 (inactive)
CAVASRNRRAAGNASASA [FS-147],13.1 (active),12.8 (active),9.83 (active)
CAPARRSVLAAGNASASA [FS-1987],-0.364 (inactive),-0.766 (inactive),-0.871 (inactive)
CAPARRNRRAAGNASASA [FS-837],8.23 (active),9.65 (active),8.04 (active)
CAPGEINRVAAGNASASA [HC1610],0.342 (inactive),1.78,0.355 (inactive)
CALTTTQWQVAGNASASA [HC494],0.00411 (inactive),-0.467 (inactive),0.941 (inactive)
CACEIYGACYAGNASASA [HC1593],-1.5 (inactive),-1.53 (inactive),-2.18 (inactive)
CAGSPRPRRRAGNASASA [FS-436],7.08 (active),9.3 (active),7.64 (active)
CAPISYLKGSAGNASASA [HC739],0.299 (inactive),-0.469 (inactive),-0.42 (inactive)
CALAARPRRRAGNASASA [FS-815],4.52 (active),6.47 (active),5.7 (active)
CAPISRPRRRAGNASASA [FS-1648],7.6 (active),8.41 (active),6.07 (active)
CAEVYTSTWVAGNASASA [HC2189],0.0489 (inactive),-1.01 (inactive),-0.826 (inactive)
CAESEVPCHRAGNASASA [HC2457],-0.0892 (inactive),0.0197 (inactive),0.878 (inactive)
CAMLECSQHLAGNASASA [HC1685],-0.00687 (inactive),-0.291 (inactive),-0.319 (inactive)
CALPAILSPGAGNASASA [HC1102],-0.355 (inactive),-0.501 (inactive),-0.653 (inactive)
CATTPNSGSWAGNASASA [HC58],-0.658 (inactive),-1.14 (inactive),-1.83 (inactive)
CAHFQRVKRGAGNASASA [FS-1335],7.42 (active),6.93 (active),6.76 (active)
CASADLVVRGAGNASASA [FS-89],0.299 (inactive),-0.542 (inactive),-0.0754 (inactive)
CASHLRVKRGAGNASASA [FS-1280],7.98 (active),7.64 (active),6.42 (active)
CAMDARHKRGAGNASASA [FS-364],6.41 (active),8.49 (active),7.7 (active)
CAMLRRTKRGAGNASASA [FS-691],-0.133 (inactive),-0.069 (inactive),0.376 (inactive)
CAKYGRVKRGAGNASASA [FS-1354],0.448 (inactive),0.71 (inactive),0.194 (inactive)
CATTPCSWSWAGNASASA [HC1888],-2.26 (inactive),-1.57 (inactive),0.135 (inactive)

Sequence,furin cleavage Z-score (7.5 min),furin cleavage Z-score (15 min),furin cleavage Z-score (30 min)
CAWPAPQGSRAGNASASA [HC716],1.18,-0.57 (inactive),0.187 (inactive)
CANDCPNSSIAGNASASA [HC263],0.567 (inactive),0.0331 (inactive),-0.164 (inactive)
CARNKREDRTAGNASASA [FS-2727],11.9 (active),12.6 (active),8.05 (active)
CAREKKVTRTAGNASASA [FS-2914],-1.91 (inactive),-0.133 (inactive),0.367 (inactive)
CARVLRENGKAGNASASA [FS-3119],0.679 (inactive),-0.235 (inactive),0.807 (inactive)
CAREKRKNRTAGNASASA [FS-1888],0.751 (inactive),1.62,-0.32 (inactive)
CARNKRESGKAGNASASA [FS-1757],8.44 (active),9.42 (active),7.75 (active)
CATAILSSLTAGNASASA [HC1133],-0.0959 (inactive),1.64,1.05
CALDMIAGAHAGNASASA [HC333],-0.265 (inactive),-1.79 (inactive),0.6 (inactive)
CAVVCHSMSYAGNASASA [HC89],-0.697 (inactive),-0.997 (inactive),-0.52 (inactive)
CACEVLSDFKAGNASASA [HC1153],-1.16 (inactive),-1.03 (inactive),0.3 (inactive)
CADTTIMAKNAGNASASA [HC1438],1.51,-0.0215 (inactive),0.93 (inactive)
CADNKRMARNAGNASASA [FS-984],5.12 (active),6.32 (active),6.33 (active)
CAAASRLARGAGNASASA [FS-211],0.553 (inactive),1.11,0.636 (inactive)
CANGFRHARNAGNASASA [FS-466],-0.528 (inactive),-0.454 (inactive),-0.259 (inactive)
CAPNSRLARNAGNASASA [FS-475],6.58 (active),6.13 (active),6.41 (active)
CARLYRSLGEAGNASASA [FS-2045],1.86,4.55 (active),4.61 (active)
CARLGAVQNEAGNASASA [HC974],-1.44 (inactive),-1.09 (inactive),-2.56 (inactive)
CASKKRSNGLAGNASASA [FS-3136],-1.83 (inactive),0.376 (inactive),2.11
CARVKRDLVLAGNASASA [FS-2317],8.24 (active),11 (active),9.42 (active)
CARNKKDVNLAGNASASA [FS-2726],0.881 (inactive),0.588 (inactive),0.399 (inactive)
CARELRQLMEAGNASASA [FS-2916],0.168 (inactive),-0.988 (inactive),-1.36 (inactive)
CARVKRSPGLAGNASASA [FS-2387],10.4 (active),10.3 (active),9.1 (active)
CARVKRSLGEAGNASASA [FS-1977],10.7 (active),12.6 (active),9.34 (active)
CARVKRVLMGAGNASASA [FS-2618],-0.934 (inactive),-0.615 (inactive),-0.629 (inactive)
CAQVRNSTGLAGNASASA [HC257],-0.176 (inactive),1.49,0.103 (inactive)

# From the supplement of paper PMC3545927
